According to PubChem BioAssay (NCI):
The panel holds about 79,000 compounds, 15% with a hit somewhere; the sample as a whole holds those more often. Active and inactive are the calls of the source. Rule as the data show it: active = growth inhibition above about 70%; inactive = the rest.

Tests used:
[1] = NCI Yeast Anticancer Drug Screen. Data for the rad50 strain (AID 155);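 also: 0% = growth of vehicle-only cultures of the same strain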; details: S. cerevisiae rad50 strain growth inhibition, hits give high values
Procedure, shortened: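 Growth of the mutant yeast was measured after compound exposure and referenced to vehicle-treated cultures.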

[2] = NCI Yeast Anticancer Drug Screen. Data for the mec2-1 strain (AID 157); details: S. cerevisiae mec2-1 strain, hits give high values
Procedure, shortened: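 Cells of the genetically defined mec2-1 yeast strain are incubated with test compound. Inhibition of growth is calculated against vehicle-treated controls.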

[3] = NCI Yeast Anticancer Drug Screen. Data for the sgs1 mgt1 strain (AID 161);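 also: 0% = growth of cultures given vehicle only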; details: S. cerevisiae sgs1 mgt1 strain, hits give high values
Procedure, shortened: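 Inhibition of yeast growth, normalised to vehicle-treated controls, is reported for a strain bearing genetic alterations in DNA damage repair.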

[4] = NCI Yeast Anticancer Drug Screen. Data for the cln2 rad14 strain (AID 165);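 also: 0% = growth equal to vehicle treated cultures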; details: S. cerevisiae cln2 rad14 strain, hits give high values
Procedure, shortened: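 The screen exposed genetically defined yeast (cln2 rad14) to test compounds and scored growth inhibition relative to vehicle-treated controls.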

[5] = NCI Yeast Anticancer Drug Screen. Data for the bub3 strain (AID 167); details: S. cerevisiae bub3 mutant strain, hits give high values
Procedure, shortened: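 Whole-cell yeast assay. The mutant strain was incubated with compounds, and growth inhibition was determined by comparison with vehicle-treated cells.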

[6] = NCI Yeast Anticancer Drug Screen. Data for the mlh1 rad18 strain (AID 175); details: S. cerevisiae mlh1 rad18 strain growth inhibition, hits give high values
Procedure, shortened: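 Compound-treated yeast growth, normalised to vehicle controls. Strain bears defined DNA repair mutations.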

[7] = at 5.0 µM (retest, dose inferred, filed as 0.5)
[8] = at 50.0 µM (retest, dose inferred, filed as 5.0)

Measured: growth inhibition

C/C(=N/O)c1ccc2c(c1)C(C)c1ccccc1-2 (stereo not given)
inactive: [1]; [7] -147% | [1]; [8] -142% | [1]; at 50.0 µM 35.2% | [2]; [7] -53% | [2]; [8] -54% | [2]; at 50.0 µM 45.9% | [3]; [7] -59% | [3]; [8] -65% | [3]; at 50.0 µM 34.5% | [4]; [7] -60% | [4]; [8] -66% | [5]; [7] -62% | [5]; [8] -54% | [6]; [7] -113% | [6]; [8] -103%
active: [4]; at 50.0 µM 77.4% | [5]; at 50.0 µM 78.2% | [6]; at 50.0 µM 75%

COc1c(C(=O)/C(=N/Nc2ccccc2)C(C)=O)c(O)c(OC)c2occc12
inactive: [1]; [7] -2% | [1]; at 50.0 µM 45.7% | [2]; [7] -18% | [2]; at 50.0 µM 52.5% | [3]; [7] -39% | [4]; [7] -19% | [4]; at 50.0 µM 33% | [5]; [7] -32% | [5]; at 50.0 µM 47.8% | [6]; [7] 2% | [6]; at 50.0 µM 68.8%
active: [1]; [8] 94% | [2]; [8] 87% | [3]; [8] 82% | [3]; at 50.0 µM 73.2% | [4]; [8] 91% | [5]; [8] 92% | [6]; [8] 90%

Oc1cccc(-c2nc(-c3ccccc3)c(-c3ccccc3)[nH]2)c1
inactive: [1]; [7] 57% | [1]; [8] 58% | [2]; [7] -2% | [2]; [8] 22% | [3]; [7] 29% | [3]; [8] 69% | [3]; at 50.0 µM 53.1% | [4]; [7] 8% | [4]; [8] 22% | [5]; [7] 32% | [5]; [8] 43% | [6]; [7] 29% | [6]; [8] 43%
active: [1]; at 50.0 µM 98.5% | [2]; at 50.0 µM 98.8% | [4]; at 50.0 µM 99.2% | [5]; at 50.0 µM 98.8% | [6]; at 50.0 µM 98.5%

COc1cc2c(cc1OC(C)=O)C(=O)C(Br)(Br)CCC2
active: [1]; [8] 99% | [2]; [8] 99% | [2]; at 50.0 µM 98.5% | [3]; [7] 88% | [3]; [8] 99% | [4]; [8] 98% | [4]; at 50.0 µM 94.2% | [5]; at 50.0 µM 99% | [6]; [8] 99% | [6]; at 50.0 µM 98.5%
inactive: [1]; [7] 66% | [1]; at 50.0 µM 62.5% | [2]; [7] 32% | [3]; at 50.0 µM 65.1% | [4]; [7] 13% | [5]; [7] 10% | [5]; [8] 47% | [6]; [7] 49%

C1=C(c2ccccc2)OC(c2ccccc2)=C[P+]1(c1ccccc1)c1ccccc1
active: [1]; [7] 96% | [1]; [8] 98% | [1]; at 50.0 µM 92.1% | [2]; [7] 98% | [2]; [8] 99% | [2]; at 50.0 µM 90.8% | [3]; [7] 99% | [3]; [8] 99% | [3]; at 50.0 µM 91% | [4]; [7] 93% | [4]; [8] 99% | [4]; at 50.0 µM 86.8% | [5]; [7] 97% | [5]; [8] 99% | [5]; at 50.0 µM 93% | [6]; [7] 95% | [6]; [8] 98% | [6]; at 50.0 µM 92.7%

O=C(O)CCCc1ccc2c(c1)CC1(C2)Cc2ccc(CCCC(=O)O)cc2C1
inactive: [1]; [7] 28% | [1]; [8] 44% | [1]; at 50.0 µM -38% | [2]; [7] 21% | [2]; [8] 33% | [2]; at 50.0 µM 2.15% | [3]; [7] 27% | [3]; [8] 38% | [3]; at 50.0 µM -28.3% | [4]; [7] 22% | [4]; [8] 27% | [4]; at 50.0 µM 8.65% | [5]; [7] 20% | [5]; [8] 29% | [5]; at 50.0 µM 9.45% | [6]; [7] 28% | [6]; [8] 45% | [6]; at 50.0 µM -5.8%

COc1cccc2c1C(=O)c1c(O)c3c(c(O)c1C2=O)C[C@@](O)(C(=O)CO)C[C@@H]3OC1CC(N)CC(C)O1 (stereo not given in full)
inactive: [2]; [7] 24% | [3]; [7] 61% | [4]; [7] 63% | [6]; [7] 69%
active: [1]; [7] 81% | [1]; [8] 98% | [1]; at 50.0 µM 89.3% | [2]; [8] 98% | [2]; at 50.0 µM 90.4% | [3]; [8] 99% | [3]; at 50.0 µM 90.1% | [4]; [8] 98% | [4]; at 50.0 µM 85% | [5]; [7] 76% | [5]; [8] 99% | [5]; at 50.0 µM 88.9% | [6]; [8] 97% | [6]; at 50.0 µM 92%

CC(=O)c1c2c(cc3c1CC1(C3)Cc3cc4c(c(C(=O)O)c3C1)CCC4)CCC2 (stereo not given)
inactive: [1]; [7] 53% | [2]; [7] 56% | [3]; [7] 65% | [5]; [7] 63%
active: [1]; [8] 94% | [1]; at 50.0 µM 84% | [2]; [8] 96% | [2]; at 50.0 µM 79.8% | [3]; [8] 97% | [3]; at 50.0 µM 89.6% | [4]; [7] 70% | [4]; [8] 95% | [4]; at 50.0 µM 84.2% | [5]; [8] 95% | [5]; at 50.0 µM 83.5% | [6]; [7] 73% | [6]; [8] 96% | [6]; at 50.0 µM 83.4%

CCN(CC)CCCOC(=O)C(c1ccccc1)C1CCCCC1 (stereo not given)
inactive: [1]; [7] 4% | [1]; [8] 63% | [2]; [7] 11% | [2]; at 50.0 µM 67.5% | [3]; [7] 22% | [4]; [7] 13% | [4]; [8] 41% | [5]; [7] 16% | [6]; [7] 41%
active: [1]; at 50.0 µM 88.5% | [2]; [8] 71% | [3]; [8] 94% | [3]; at 50.0 µM 90.7% | [4]; at 50.0 µM 88.5% | [5]; [8] 83% | [5]; at 50.0 µM 94.1% | [6]; [8] 97% | [6]; at 50.0 µM 98%

O=S(=O)(Nc1ccccc1)c1ccccc1CC(O)(c1ccccc1)c1ccccc1
active: [1]; [8] 90% | [1]; at 50.0 µM 90% | [2]; [8] 94% | [2]; at 50.0 µM 93% | [3]; [7] 98% | [3]; [8] 94% | [3]; at 50.0 µM 91.2% | [4]; [8] 89% | [4]; at 50.0 µM 90.4% | [5]; [8] 90% | [5]; at 50.0 µM 90.4% | [6]; [7] 90% | [6]; [8] 90% | [6]; at 50.0 µM 89.2%
inactive: [1]; [7] 46% | [2]; [7] 67% | [4]; [7] 59% | [5]; [7] 40%
